From the supplement of paper PMC10849652
Targets with a hit are over-represented here; the source holds about 8,800 in all. About 0.5% of all pairs of compound and target were hits. Unmarked numbers belong to inactive results.

Experiments:
Experiment in all cases: log2 fold change, soluble protein after heating vs DMSO (PISA); higher = thermal stabilisation; K562 lysate, 10 uM; active = over 0.2 and 3.5 SD of the protein, either way, in both replicates (recomputed)
vemurafenib = compound: CCCS(=O)(=O)Nc1ccc(F)c(C(=O)c2c[nH]c3ncc(-c4ccc(Cl)cc4)cc23)c1F [vemurafenib]
How it was run: (§1)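 The values are log-two fold changes in thermal stability compared with solvent controls and come from duplicates. They were obtained by TMTpro 16plex LC-MS/MS, with channel sums equalised, on the supernatant after 21,000xg for 90 min. That supernatant came from crude K562 extract at 1 mg/mL protein treated with 10 μM compound for 30 min, heated for 3 min across 48°C-58°C, pooled and brought to 0.5% NP-40 at 4°C.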

[1] = compound: CCCS(=O)(=O)Nc1ccc(F)c(C(=O)c2c[nH]c3ncc(Cl)cc23)c1F
How it was run: as §1

barasertib = compound: CCN(CCCOc1ccc2c(Nc3cc(CC(=O)Nc4cccc(F)c4)[nH]n3)ncnc2c1)CCOP(=O)(O)O [barasertib]
How it was run: as §1

[2] = compound: CC[C@@H]1C(=O)N(C)c2cnc(Nc3ccc(C(=O)NC4CCN(C)CC4)cc3OC)nc2N1C1CCCC1
How it was run: as §1

volasertib = compound: CC[C@@H]1C(=O)N(C)c2cnc(Nc3ccc(C(=O)N[C@H]4CC[C@H](N5CCN(CC6CC6)CC5)CC4)cc3OC)nc2N1C(C)C [volasertib]
How it was run: as §1

[3] = compound: CCn1c(C(=O)N(C2CC2)C2CC2)cc2c3c(ncn3C)c(Nc3cc(C)n(C)n3)nc21
How it was run: as §1

[4] = compound: CCn1cc(-c2ccnc3[nH]c(-c4cccc(CN(C)C)c4)cc23)c(-c2ccc(NC(=O)N(C)C)cc2)n1
How it was run: as §1

[5] = compound: CN1CCC(CNc2ccc3ncc(-c4cccc(OC(F)(F)F)c4)n3n2)CC1
How it was run: as §1

saracatinib = compound: CN1CCN(CCOc2cc(OC3CCOCC3)c3c(Nc4c(Cl)ccc5c4OCO5)ncnc3c2)CC1 [saracatinib]
How it was run: as §1

sotrastaurin = compound: CN1CCN(c2nc(C3=C(c4c[nH]c5ccccc45)C(=O)NC3=O)c3ccccc3n2)CC1 [sotrastaurin]
How it was run: as §1

alvocidib = compound: CN1CC[C@H](c2c(O)cc(O)c3c(=O)cc(-c4ccccc4Cl)oc23)[C@H](O)C1 [alvocidib]
How it was run: as §1

Tubastatin A = compound: CN1CCc2c(c3ccccc3n2Cc2ccc(C(=O)NO)cc2)C1 [Tubastatin A]
How it was run: as §1

[6] = compound: CNC(=O)C1=CC=CC=C1NC2=NC(=NC=C2Cl)NC3=C(C=C(C=C3)N4CCOCC4)OC
How it was run: as §1

defactinib = compound: CNC(=O)c1ccc(Nc2ncc(C(F)(F)F)c(NCc3nccnc3N(C)S(C)(=O)=O)n2)cc1 [defactinib]
How it was run: as §1

[7] = compound: CNc1nc(-c2ccc3c(N)n[nH]c3c2)cc(N2C[C@@H](C(=O)NC3CCCCC3)CC[C@H]2C)n1
How it was run: as §1

encorafenib = compound: COC(=O)N[C@@H](C)CNc1nccc(-c2cn(C(C)C)nc2-c2cc(Cl)cc(NS(C)(=O)=O)c2F)n1 [encorafenib]
How it was run: as §1

[8] = compound: COC(=O)[C@H](CCSC)NC(=O)C1=C(C=C(C=C1)NC[C@H](CS)N)C2=CC=CC=C2
How it was run: as §1

alisertib = compound: COc1cc(Nc2ncc3c(n2)-c2ccc(Cl)cc2C(c2c(F)cccc2OC)=NC3)ccc1C(=O)O [alisertib]
How it was run: as §1

[9] = compound: COc1cc2nc(-c3cc(F)ccc3O)nc(N[C@@H]3CNC[C@H]3C(C)(C)O)c2cc1OC
How it was run: as §1

gefitinib = compound: COc1cc2ncnc(Nc3ccc(F)c(Cl)c3)c2cc1OCCCN1CCOCC1 [gefitinib]
How it was run: as §1

Target: TLK2 isoform 2 (UniProt Q86UE8)
Sequence of UniProt Q86UE8 (Q86UE8 whole entry, looked up): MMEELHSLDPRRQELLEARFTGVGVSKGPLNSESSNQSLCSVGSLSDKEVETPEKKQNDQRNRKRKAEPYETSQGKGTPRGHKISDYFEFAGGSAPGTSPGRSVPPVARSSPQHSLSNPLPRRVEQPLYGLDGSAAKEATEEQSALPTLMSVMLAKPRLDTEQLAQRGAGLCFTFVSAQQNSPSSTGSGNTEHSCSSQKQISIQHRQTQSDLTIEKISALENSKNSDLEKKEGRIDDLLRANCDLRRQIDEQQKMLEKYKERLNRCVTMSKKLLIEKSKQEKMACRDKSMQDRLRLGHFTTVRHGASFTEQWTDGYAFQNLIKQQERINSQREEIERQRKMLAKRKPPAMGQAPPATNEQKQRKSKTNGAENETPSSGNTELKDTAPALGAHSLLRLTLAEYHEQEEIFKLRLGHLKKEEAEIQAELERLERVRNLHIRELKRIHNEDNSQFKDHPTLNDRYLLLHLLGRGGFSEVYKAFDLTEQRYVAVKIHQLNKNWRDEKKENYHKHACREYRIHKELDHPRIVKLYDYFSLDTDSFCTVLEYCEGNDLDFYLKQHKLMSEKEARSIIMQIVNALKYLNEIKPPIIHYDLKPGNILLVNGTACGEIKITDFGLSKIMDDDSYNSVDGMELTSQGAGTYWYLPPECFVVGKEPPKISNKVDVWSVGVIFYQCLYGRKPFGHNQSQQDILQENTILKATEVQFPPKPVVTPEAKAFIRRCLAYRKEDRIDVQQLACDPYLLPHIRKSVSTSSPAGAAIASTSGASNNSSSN
- log2 fold change (vemurafenib): -0.015
- log2 fold change [1]: -0.011
- log2 fold change (barasertib): 0.017
- log2 fold change [2]: -0.068
- log2 fold change (volasertib): -0.03
- log2 fold change [3]: -0.009
- log2 fold change [4]: -0.171
- log2 fold change [5]: 0.085
- log2 fold change (saracatinib): 0.021
- log2 fold change (sotrastaurin): 0.26 (active)
- log2 fold change (alvocidib): -0.027
- log2 fold change (Tubastatin A): -0.07
- log2 fold change [6]: -0.03
- log2 fold change (defactinib): 0.117
- log2 fold change [7]: -0.071
- log2 fold change (encorafenib): 0.046
- log2 fold change [8]: -0.063
- log2 fold change (alisertib): -0.01
- log2 fold change [9]: 0.041
- log2 fold change (gefitinib): -0.004

Target: TMPO (UniProt P42166)
Sequence of UniProt P42166 (P42166 whole entry, looked up): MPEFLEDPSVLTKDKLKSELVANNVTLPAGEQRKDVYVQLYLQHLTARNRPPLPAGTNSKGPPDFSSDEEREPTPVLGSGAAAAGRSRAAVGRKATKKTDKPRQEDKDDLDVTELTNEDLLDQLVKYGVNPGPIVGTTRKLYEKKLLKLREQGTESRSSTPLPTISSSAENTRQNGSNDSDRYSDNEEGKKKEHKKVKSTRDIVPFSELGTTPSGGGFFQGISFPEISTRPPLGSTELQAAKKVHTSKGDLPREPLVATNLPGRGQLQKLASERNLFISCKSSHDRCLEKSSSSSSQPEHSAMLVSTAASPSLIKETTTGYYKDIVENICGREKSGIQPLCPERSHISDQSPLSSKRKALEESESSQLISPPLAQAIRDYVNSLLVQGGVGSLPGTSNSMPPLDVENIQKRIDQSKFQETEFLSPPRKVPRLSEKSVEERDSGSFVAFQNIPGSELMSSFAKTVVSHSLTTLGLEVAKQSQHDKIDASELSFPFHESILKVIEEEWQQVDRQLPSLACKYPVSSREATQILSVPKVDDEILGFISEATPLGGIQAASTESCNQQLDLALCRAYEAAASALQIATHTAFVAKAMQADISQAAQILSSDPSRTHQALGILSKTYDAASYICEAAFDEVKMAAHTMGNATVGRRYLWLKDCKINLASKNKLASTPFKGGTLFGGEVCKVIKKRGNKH
- log2 fold change (vemurafenib): 0.027
- log2 fold change [1]: -0.004
- log2 fold change (barasertib): 0.04
- log2 fold change [2]: -0.041
- log2 fold change (volasertib): -0.025
- log2 fold change [3]: 0.033
- log2 fold change [4]: 0.026
- log2 fold change [5]: 0.003
- log2 fold change (saracatinib): -0.017
- log2 fold change (sotrastaurin): -0.161
- log2 fold change (alvocidib): -0.196
- log2 fold change (Tubastatin A): -0.145
- log2 fold change [6]: 0.002
- log2 fold change (defactinib): 0.028
- log2 fold change [7]: -0.003
- log2 fold change (encorafenib): 0.011
- log2 fold change [8]: 0.174
- log2 fold change (alisertib): -0.024
- log2 fold change [9]: 0.012
- log2 fold change (gefitinib): 0.011

Target: TPST2 (UniProt O60704)
Sequence of UniProt O60704 (O60704 whole entry, looked up): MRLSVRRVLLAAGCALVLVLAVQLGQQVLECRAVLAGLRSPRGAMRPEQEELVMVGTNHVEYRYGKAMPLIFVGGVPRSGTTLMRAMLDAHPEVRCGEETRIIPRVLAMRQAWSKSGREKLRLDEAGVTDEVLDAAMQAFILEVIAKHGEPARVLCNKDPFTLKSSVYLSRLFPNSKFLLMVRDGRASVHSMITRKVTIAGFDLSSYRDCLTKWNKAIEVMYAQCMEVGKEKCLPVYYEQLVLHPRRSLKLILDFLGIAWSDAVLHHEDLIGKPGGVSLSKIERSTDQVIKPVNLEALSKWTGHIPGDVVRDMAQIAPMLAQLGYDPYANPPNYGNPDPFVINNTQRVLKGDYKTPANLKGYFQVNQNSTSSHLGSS
- log2 fold change (vemurafenib): 0.053
- log2 fold change [1]: 0.009
- log2 fold change (barasertib): 0.097
- log2 fold change [2]: 0.075
- log2 fold change (volasertib): -0.024
- log2 fold change [3]: -0.011
- log2 fold change [4]: -0.851 (active)
- log2 fold change [5]: 0.188
- log2 fold change (saracatinib): 0.011
- log2 fold change (sotrastaurin): 0.065
- log2 fold change (alvocidib): -0.107
- log2 fold change (Tubastatin A): 0.059
- log2 fold change [6]: 0.041
- log2 fold change (defactinib): -0.038
- log2 fold change [7]: -0.02
- log2 fold change (encorafenib): 0.03
- log2 fold change [8]: -0.049
- log2 fold change (alisertib): 0.478
- log2 fold change [9]: 0.025
- log2 fold change (gefitinib): 0.072

Target: TRIM23 (UniProt P36406)
Sequence of UniProt P36406 (P36406 whole entry, looked up): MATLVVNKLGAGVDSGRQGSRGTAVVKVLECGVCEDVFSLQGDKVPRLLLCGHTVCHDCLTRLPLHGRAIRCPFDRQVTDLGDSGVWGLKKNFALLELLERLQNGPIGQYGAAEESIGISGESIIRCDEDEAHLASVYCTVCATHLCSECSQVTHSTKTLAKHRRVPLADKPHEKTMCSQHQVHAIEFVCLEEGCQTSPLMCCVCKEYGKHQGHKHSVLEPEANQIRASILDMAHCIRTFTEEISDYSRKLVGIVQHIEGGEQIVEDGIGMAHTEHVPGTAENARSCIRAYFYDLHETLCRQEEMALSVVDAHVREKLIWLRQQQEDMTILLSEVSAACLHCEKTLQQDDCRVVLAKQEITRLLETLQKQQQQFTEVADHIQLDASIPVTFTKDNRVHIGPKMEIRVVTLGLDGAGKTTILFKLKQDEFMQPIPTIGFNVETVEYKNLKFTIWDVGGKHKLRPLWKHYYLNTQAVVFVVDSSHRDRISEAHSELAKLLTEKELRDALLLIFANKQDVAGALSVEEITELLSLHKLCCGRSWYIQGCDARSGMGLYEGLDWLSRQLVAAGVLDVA
- log2 fold change (vemurafenib): 0.077
- log2 fold change [1]: -0.038
- log2 fold change (barasertib): 0.119
- log2 fold change [2]: 0.115
- log2 fold change (volasertib): -0.03
- log2 fold change [3]: 0.316
- log2 fold change [4]: -0.28
- log2 fold change [5]: 0.073
- log2 fold change (saracatinib): 0.096
- log2 fold change (sotrastaurin): 0.01
- log2 fold change (alvocidib): -0.071
- log2 fold change (Tubastatin A): 0.023
- log2 fold change [6]: 0.017
- log2 fold change (defactinib): -0.008
- log2 fold change [7]: 0.354
- log2 fold change (encorafenib): -0.063
- log2 fold change [8]: 0.06
- log2 fold change (alisertib): -0.014
- log2 fold change [9]: 0.154
- log2 fold change (gefitinib): 0.057

Target: UBR1 (UniProt Q8IWV7)
Sequence of UniProt Q8IWV7 (Q8IWV7 whole entry, looked up): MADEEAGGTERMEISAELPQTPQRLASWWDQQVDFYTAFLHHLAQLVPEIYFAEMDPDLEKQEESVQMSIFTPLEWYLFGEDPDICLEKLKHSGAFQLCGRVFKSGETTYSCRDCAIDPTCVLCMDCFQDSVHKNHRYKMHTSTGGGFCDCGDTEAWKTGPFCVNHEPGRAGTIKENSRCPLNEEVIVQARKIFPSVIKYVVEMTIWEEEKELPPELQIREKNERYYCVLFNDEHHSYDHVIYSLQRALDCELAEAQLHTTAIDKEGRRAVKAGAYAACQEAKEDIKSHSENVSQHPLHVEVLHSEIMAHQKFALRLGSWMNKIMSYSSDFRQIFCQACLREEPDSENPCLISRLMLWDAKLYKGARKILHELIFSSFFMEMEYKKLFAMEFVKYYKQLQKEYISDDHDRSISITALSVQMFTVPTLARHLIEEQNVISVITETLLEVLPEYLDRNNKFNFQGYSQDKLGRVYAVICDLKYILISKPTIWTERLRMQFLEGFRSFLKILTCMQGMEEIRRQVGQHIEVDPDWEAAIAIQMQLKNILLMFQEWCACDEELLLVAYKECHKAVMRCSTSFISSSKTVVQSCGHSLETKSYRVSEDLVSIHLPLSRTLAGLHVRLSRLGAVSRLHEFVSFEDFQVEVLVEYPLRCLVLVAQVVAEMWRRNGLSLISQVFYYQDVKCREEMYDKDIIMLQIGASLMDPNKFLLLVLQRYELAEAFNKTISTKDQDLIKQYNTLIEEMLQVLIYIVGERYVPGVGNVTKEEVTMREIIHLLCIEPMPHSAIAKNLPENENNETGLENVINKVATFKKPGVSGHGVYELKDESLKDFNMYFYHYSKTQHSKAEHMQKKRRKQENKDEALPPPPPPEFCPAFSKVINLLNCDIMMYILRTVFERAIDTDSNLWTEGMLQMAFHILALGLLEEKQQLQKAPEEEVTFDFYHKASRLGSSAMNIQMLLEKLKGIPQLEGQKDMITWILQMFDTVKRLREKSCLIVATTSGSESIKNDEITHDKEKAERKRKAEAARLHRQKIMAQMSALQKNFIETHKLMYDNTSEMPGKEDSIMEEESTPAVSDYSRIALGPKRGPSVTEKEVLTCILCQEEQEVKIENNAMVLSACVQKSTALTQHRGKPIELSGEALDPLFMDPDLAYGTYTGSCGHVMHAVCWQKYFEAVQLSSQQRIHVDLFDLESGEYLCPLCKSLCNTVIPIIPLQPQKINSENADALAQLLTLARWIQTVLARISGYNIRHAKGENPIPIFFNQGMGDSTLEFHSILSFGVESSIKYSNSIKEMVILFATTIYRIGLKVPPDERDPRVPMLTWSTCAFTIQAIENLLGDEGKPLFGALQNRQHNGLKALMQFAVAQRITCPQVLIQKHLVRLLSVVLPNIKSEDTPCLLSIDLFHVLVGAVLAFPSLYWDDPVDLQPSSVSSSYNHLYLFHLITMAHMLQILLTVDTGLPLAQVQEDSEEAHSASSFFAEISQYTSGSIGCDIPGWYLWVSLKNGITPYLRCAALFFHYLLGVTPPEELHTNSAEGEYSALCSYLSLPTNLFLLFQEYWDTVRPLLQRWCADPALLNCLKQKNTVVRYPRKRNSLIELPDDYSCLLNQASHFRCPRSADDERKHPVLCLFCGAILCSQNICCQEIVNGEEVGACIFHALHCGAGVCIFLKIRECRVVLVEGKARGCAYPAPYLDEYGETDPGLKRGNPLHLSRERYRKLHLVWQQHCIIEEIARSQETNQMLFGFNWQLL
- log2 fold change (vemurafenib): -0.018
- log2 fold change [1]: 0.025
- log2 fold change (barasertib): 0.054
- log2 fold change [2]: -0.032
- log2 fold change (volasertib): -0.07
- log2 fold change [3]: 0.03
- log2 fold change [4]: -0.046
- log2 fold change [5]: -0.038
- log2 fold change (saracatinib): 0.019
- log2 fold change (sotrastaurin): 0.004
- log2 fold change (alvocidib): -0.018
- log2 fold change (Tubastatin A): -0.026
- log2 fold change [6]: 0.009
- log2 fold change (defactinib): 0.001
- log2 fold change [7]: -0.03
- log2 fold change (encorafenib): 0.033
- log2 fold change [8]: 0.055
- log2 fold change (alisertib): 0.003
- log2 fold change [9]: -0.007
- log2 fold change (gefitinib): 0.016

Target: TRIM11 (UniProt Q96F44)
- log2 fold change (vemurafenib): -0.049
- log2 fold change [1]: -0.018
- log2 fold change (barasertib): -0.034
- log2 fold change [2]: -0.001
- log2 fold change (volasertib): -0.043
- log2 fold change [3]: 0.022
- log2 fold change [4]: 0.024
- log2 fold change [5]: 0.009
- log2 fold change (saracatinib): 0.024
- log2 fold change (sotrastaurin): -0.009
- log2 fold change (alvocidib): -0.015
- log2 fold change (Tubastatin A): -0.021
- log2 fold change [6]: 0.037
- log2 fold change (defactinib): 0.016
- log2 fold change [7]: -0.007
- log2 fold change (encorafenib): 0.029
- log2 fold change [8]: 0.053
- log2 fold change (alisertib): -0.026
- log2 fold change [9]: -0.055
- log2 fold change (gefitinib): 0.004

Target: TUBGCP4 (UniProt Q9UGJ1)
Sequence of UniProt Q9UGJ1 (Q9UGJ1 whole entry, looked up): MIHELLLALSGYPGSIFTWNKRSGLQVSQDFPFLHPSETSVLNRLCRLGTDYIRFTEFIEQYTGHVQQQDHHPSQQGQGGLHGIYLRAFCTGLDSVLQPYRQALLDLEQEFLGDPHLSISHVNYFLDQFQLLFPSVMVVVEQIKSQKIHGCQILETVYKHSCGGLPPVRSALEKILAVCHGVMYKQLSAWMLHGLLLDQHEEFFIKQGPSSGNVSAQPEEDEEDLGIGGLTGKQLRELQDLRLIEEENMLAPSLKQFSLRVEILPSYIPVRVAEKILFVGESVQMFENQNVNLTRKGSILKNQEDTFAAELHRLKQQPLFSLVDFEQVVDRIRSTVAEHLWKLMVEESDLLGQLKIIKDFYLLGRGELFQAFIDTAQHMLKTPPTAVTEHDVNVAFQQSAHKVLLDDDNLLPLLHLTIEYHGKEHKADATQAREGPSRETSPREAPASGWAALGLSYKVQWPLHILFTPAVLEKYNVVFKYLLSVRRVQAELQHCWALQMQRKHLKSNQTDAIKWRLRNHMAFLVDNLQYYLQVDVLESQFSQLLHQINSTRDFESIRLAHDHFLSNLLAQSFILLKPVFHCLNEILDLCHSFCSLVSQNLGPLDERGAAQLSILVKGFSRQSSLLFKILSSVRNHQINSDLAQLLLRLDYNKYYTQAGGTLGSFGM
- log2 fold change (vemurafenib): 0.088
- log2 fold change [1]: 0.028
- log2 fold change (barasertib): 0.116
- log2 fold change [2]: 0.039
- log2 fold change (volasertib): -0.027
- log2 fold change [3]: 0.026
- log2 fold change [4]: 0.013
- log2 fold change [5]: -0.077
- log2 fold change (saracatinib): 0.025
- log2 fold change (sotrastaurin): 0.109
- log2 fold change (alvocidib): 0
- log2 fold change (Tubastatin A): -0.081
- log2 fold change [6]: 0.007
- log2 fold change (defactinib): -0.023
- log2 fold change [7]: -0.025
- log2 fold change (encorafenib): -0.049
- log2 fold change [8]: 0.047
- log2 fold change (alisertib): -0.007
- log2 fold change [9]: -0.018
- log2 fold change (gefitinib): -0.043

Target: TCF12 isoform 3 (UniProt Q99081)
- log2 fold change (vemurafenib): 0.008
- log2 fold change [1]: -0.068
- log2 fold change (barasertib): -0.037
- log2 fold change [2]: 0.034
- log2 fold change (volasertib): -0.094
- log2 fold change [3]: 0.017
- log2 fold change [4]: -0.04
- log2 fold change [5]: 0.079
- log2 fold change (saracatinib): 0.043
- log2 fold change (sotrastaurin): -0.054
- log2 fold change (alvocidib): -0.045
- log2 fold change (Tubastatin A): -0.129
- log2 fold change [6]: 0.009
- log2 fold change (defactinib): -0.007
- log2 fold change [7]: -0.013
- log2 fold change (encorafenib): 0.039
- log2 fold change [8]: -0.043
- log2 fold change (alisertib): 0.004
- log2 fold change [9]: -0.025
- log2 fold change (gefitinib): 0.028
